Laboratory results as given in PubChem BioAssay (NCI).
This is part of a sample that, as a whole, favours compounds with a hit. Of some 83,000 tested, about 20% had one in any assay.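 For each line, cells grew in 96-well plates with the test compound present at a single concentration for 48 hours.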 Unmarked numbers belong to inactive results. Calls of active or inactive are those of the source. Rule for the calls: active = growth percent below 10; inactive = the rest.

How the values were obtained:
Test in all cases: NCI-60 one-dose screen, 48 h (100 = growth as untreated, 0 = no growth, -100 = all killed)
Conditions in all cases: 10 µM
NCI-H23 lung = tested on: NCI-H23 lung
NCI-H226 lung = tested on: NCI-H226 lung
NCI-H322M lung = tested on: NCI-H322M lung
HOP-62 NSCLC = tested on: HOP-62 NSCLC
NCI-H460 lung = tested on: NCI-H460 lung
HOP-92 NSCLC = tested on: HOP-92 NSCLC
NCI-H522 lung = tested on: NCI-H522 lung
A549/ATCC NSCLC = tested on: A549/ATCC NSCLC
786-0 renal = tested on: 786-0 renal
COLO 205 colon = tested on: COLO 205 colon

Compound | growth (NCI-H23 lung) | growth (NCI-H226 lung) | growth (NCI-H322M lung) | growth (HOP-62 NSCLC) | growth (NCI-H460 lung) | growth (HOP-92 NSCLC) | growth (NCI-H522 lung) | growth (A549/ATCC NSCLC) | growth (786-0 renal) | growth (COLO 205 colon)
CC1(CO)CCCC12OCCO2 (stereo not given) | 106% | 99.7% | 107% | 100% | 105% | 120% | 93% | 101% | 102% | 114%
COc1ccc(-c2nc(SCC(=O)c3ccc(Br)cc3)[nH]c(=O)c2C#N)cc1 | 106% | 98.1% | 97.3% | 101% | 108% | 85.9% | 95.4% | 99.6% | 89.9% | 119%
CCCc1ccnc(NS(=O)(=O)c2ccc(N)cc2)n1 | 62.8% | 79.2% | 103% | 105% | 95.4% | 93.1% | 56.6% | 79.3% | 90.3% | 37.8%
Clc1ccc(-c2nc(-c3cccs3)cn3ccnc23)cc1 | 71.1% | 72% | 97.4% | 57.7% | 81.3% | 81.5% | 28% | 57.4% | 99.8% | 71.1%
O=C(Nc1cccc(Cl)c1)OCC(COC(=O)Nc1cccc(Cl)c1)(COC(=O)Nc1cccc(Cl)c1)[N+](=O)[O-] | 22.9% | 66.4% | 45.8% | 41.8% | 17.9% | 18.6% | 27.4% | 26.2% | 32.8% | 35.5%
O=C(N/N=c1/ccoc2cccnc12)N1CCN(c2ncccn2)CC1 | 26.4% | 37.6% | 39.1% | 24.5% | 15.2% | 64.2% | 9.96% (active) | 17.6% | 40.4% | 4.3% (active)
Nc1nc2c(nnn2C2CC(O)C(CO)O2)c(=O)[nH]1 (stereo not given) | 45% | 50% | 52% | 69% | 54.3% | 43.7% | 24.4% | 76.2% | 50.7% | 11.9%
Nc1c(C(=O)Nc2ccccc2F)sc2nc3c(cc12)C(=O)CCC3 | 42.8% | 75.1% | 68.8% | 42.7% | 11.4% | 53.6% | -15.2% (active) | 22% | 41.5% | 5.76% (active)
O=C(COc1ccc(-c2nc3ccccc3[nH]2)cc1)N=Nc1c(O)[nH]c2ccccc12 | 106% | 116% | 96.1% | 105% | 97.8% | 79.8% | 94% | 106% | 96.8% | 92.4%
O=C(Nc1cccc(C(F)(F)F)c1)C(Cl)Cl | 94.1% | 101% | 87.5% | 96.5% | 102% | 81.7% | 98.2% | 98% | 101% | 101%
O=C(NCc1cn(Cc2cccc(Oc3ccccc3)c2)nn1)c1cccnc1Nc1ccccc1 | 51.9% | 61.5% | 76.9% | 54.8% | 27% | 34.9% | 54.5% | 50.6% | 51.4% | 69.9%
COC(=O)c1cnc2c(c1)Oc1ccccc1-c1ccnn1-2 | 95.8% | 83.9% | 105% | 92.5% | 104% | 86.9% | 80.3% | 86.3% | 90.6% | 101%
Clc1cc(Cl)c(OCCCCCCN2CCNCC2)c(Cl)c1 | 53.9% | 94% | 78.3% | 77.6% | -39.8% (active) | -0.831% (active) | 55.1% | 53.8% | 23.1% | -71.3% (active)
N#Cc1c2c([nH]c(=O)c1C(N)=O)CCCCC2 | 100% | 100% | 97.6% | 92.4% | 105% | 112% | 90.7% | 91.3% | 98.5% | 102%
CCCCCC(=O)N1c2ccccc2NC2=C(C(=O)CC(c3ccc(OC)c(OC)c3)C2)C1c1ccc(C(F)(F)F)cc1 (stereo not given) | 51.5% | 64.8% | 70.6% | 54.8% | 76.9% | 66.4% | 37.5% | 58.5% | 65.8% | 69.2%
COc1cc(C)c2sc3ccccc3c(=O)c2c1NCCN(C)C | 76.3% | 74% | 90.6% | 67.7% | 22.2% | 19.1% | 80.1% | 28.8% | 65.9% | 16.1%
CCOc1cc(Br)c(C(C)NC(=O)c2cccc(OC)c2)cc1OCC (stereo not given) | 79.7% | 89.2% | 94.3% | 87.3% | 78.1% | 8.9% (active) | 83.6% | 76.6% | 68.1% | 23.8%
Cc1nc2scc(-c3ccc(Cl)cc3)n2c(=O)c1CCN1CCOCC1 | 101% | 94.6% | 89.7% | 89% | 107% | 81.6% | 86.8% | 99.6% | 98.8% | 99.9%
NC(=O)C12C(=O)NC(=O)C1(C(=O)O)C21CCCC1 (stereo not given) | 109% | 110% | 104% | 110% | 117% | 102% | 111% | 99% | 101% | 115%
NS(=O)(=O)c1ccc(N2N=C(c3ccc(-c4ccccc4)cc3)CC2c2ccc(Cl)cc2)cc1 (stereo not given) | 85.9% | 81% | 87.6% | 90.8% | 70.1% | 78.4% | 75.1% | 64.1% | 95.9% | 103%
O=C(OCC1OC(n2cc(C(F)(F)F)c(=O)[nH]c2=O)CC1OC(=O)c1ccc([N+](=O)[O-])cc1)c1ccc([N+](=O)[O-])cc1 (stereo not given) | 90.9% | 72.5% | 91.2% | 75.9% | 31.2% | 69.9% | 76.6% | 69.6% | 18.9% | 87.8%
c1ccc(OCCC[P+](c2ccccc2)(c2ccccc2)c2ccccc2)cc1 | 1.67% (active) | 47.4% | 20.4% | 22% | 12.5% | -31.3% (active) | -7.37% (active) | 25.6% | 23.1% | -35.6% (active)
COc1cc(Cn2c(-c3ccccc3)cc3c2-c2oncc2CC3)cc(OC)c1 | 23.7% | -3.31% (active) | 8.6% (active) | 60.5% | -0.835% (active) | 48.8% | -17.2% (active) | 23.3% | 37.6% | -29.6% (active)
CCOC(=O)C(=O)Cc1cccnn1 | 101% | 95.2% | 109% | 103% | 116% | 86.1% | 97.2% | 97.5% | 96.4% | 102%
Clc1cc(Cl)c(Cl)c(-c2nc(-c3cccnc3)cs2)c1 | 94.8% | 90.9% | 99.2% | 114% | 92.2% | 79.7% | -51% (active) | 78.9% | 99.1% | 57.1%
CCCCOCC(=O)NC(NP(=O)(N(C)C)N(C)C)C(Cl)(Cl)Cl (stereo not given) | 101% | 109% | 127% | 81.2% | 110% | 97.7% | 107% | 102% | 92.5% | 109%
COc1cc(C2C=C(c3ccc(Cl)cc3)N=C3SC(C)=CN32)cc(OC)c1OC (stereo not given) | 93.8% | 96.9% | 97.3% | 109% | 102% | 95.2% | 69.9% | 83.8% | 89.5% | 109%
